Test results from PubChem BioAssay (NCI).
Compounds without any hit were thinned out: in the full panel of roughly 79,000, 15% have a hit. The source made the active and inactive calls. Rule as the data show it: active = growth inhibition above about 70%; inactive = the rest.

Key:
[1] = NCI Yeast Anticancer Drug Screen. Data for the rad50 strain (AID 155);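 also: 0% = growth of vehicle-only cultures of the same strain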; details: S. cerevisiae rad50 strain growth inhibition, hits give high values
Method in brief: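 Growth of the mutant yeast was measured after compound exposure and referenced to vehicle-treated cultures.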

[2] = NCI Yeast Anticancer Drug Screen. Data for the mec2-1 strain (AID 157); details: S. cerevisiae mec2-1 strain, hits give high values
Method in brief: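 Yeast mec2-1 mutant treated with compound. Readout: growth inhibition vs vehicle controls.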

[3] = NCI Yeast Anticancer Drug Screen. Data for the sgs1 mgt1 strain (AID 161);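 also: 0% = growth of cultures given vehicle only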; details: S. cerevisiae sgs1 mgt1 strain, hits give high values
Method in brief: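 Read-out: growth inhibition vs vehicle controls. Cells: mutant yeast strain deficient in DNA damage repair.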

[4] = NCI Yeast Anticancer Drug Screen. Data for the cln2 rad14 strain (AID 165);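 also: 0% = growth equal to vehicle treated cultures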; details: S. cerevisiae cln2 rad14 strain, hits give high values
Method in brief: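 cln2 rad14 yeast strain; compound exposure; growth inhibition read vs vehicle controls.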

[5] = NCI Yeast Anticancer Drug Screen. Data for the bub3 strain (AID 167); details: S. cerevisiae bub3 mutant strain, hits give high values
Method in brief: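 Whole-cell yeast assay. The mutant strain was incubated with compounds, and growth inhibition was determined by comparison with vehicle-treated cells.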

[6] = NCI Yeast Anticancer Drug Screen. Data for the mlh1 rad18 strain (AID 175); details: S. cerevisiae mlh1 rad18 strain growth inhibition, hits give high values
Method in brief: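 Yeast w/ defined DNA-repair lesions; compound exposure; growth vs vehicle controls → % inhibition.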

[7] = at 5.0 µM (retest, dose inferred, filed as 0.5)
[8] = at 50.0 µM (retest, dose inferred, filed as 5.0)

Measured: growth inhibition

COc1ccc(/C=C/c2ccnc3ccccc23)cc1
inactive: [1]; [7] 24% | [2]; [7] 20% | [3]; [7] 22% | [4]; [7] 25% | [5]; [7] 48% | [6]; [7] 29%
active: [1]; [8] 98% | [1]; at 50.0 µM 90.3% | [2]; [8] 99% | [2]; at 50.0 µM 92.2% | [3]; [8] 99% | [3]; at 50.0 µM 89.7% | [4]; [8] 96% | [4]; at 50.0 µM 89% | [5]; [8] 99% | [5]; at 50.0 µM 86.5% | [6]; [8] 98% | [6]; at 50.0 µM 86%

O=C(O)c1ccccc1N=N/C(=N\Nc1cc(S(=O)(=O)O)ccc1O)c1ccccc1
inactive: [1]; [7] -7% | [1]; at 50.0 µM 48.4% | [2]; [7] -5% | [2]; [8] 49% | [2]; at 50.0 µM 20.5% | [3]; [7] -3% | [3]; at 50.0 µM 46.5% | [4]; [7] -3% | [4]; [8] 47% | [4]; at 50.0 µM -32% | [5]; [7] 1% | [5]; at 50.0 µM 38.8% | [6]; [7] -4% | [6]; at 50.0 µM 44.5%
active: [1]; [8] 85% | [3]; [8] 95% | [5]; [8] 97% | [6]; [8] 74%

O=C1N(Cc2ccccc2)CC1(c1ccccc1)C1CCCCC1O (stereo not given)
active: [1]; [8] 96% | [3]; [8] 82% | [4]; [8] 84% | [5]; [8] 93% | [6]; [8] 93%
inactive: [1]; [7] -1% | [1]; at 50.0 µM -18.1% | [2]; [7] -5% | [2]; [8] 49% | [2]; at 50.0 µM 7.8% | [3]; [7] -3% | [3]; at 50.0 µM 35.5% | [4]; [7] -8% | [4]; at 50.0 µM 6.9% | [5]; [7] -2% | [5]; at 50.0 µM 65.6% | [6]; [7] -2% | [6]; at 50.0 µM 4.1%

CCC(CC)COC(=O)c1cccnc1
inactive: [1]; [7] 1% | [2]; [7] -19% | [3]; [7] 0% | [4]; [7] -4% | [5]; [7] -6% | [6]; [7] 0%
active: [1]; [8] 99% | [1]; at 50.0 µM 97.7% | [2]; [8] 99% | [2]; at 50.0 µM 99.1% | [3]; [8] 99% | [3]; at 50.0 µM 98.2% | [4]; [8] 99% | [4]; at 50.0 µM 96.9% | [5]; [8] 98% | [5]; at 50.0 µM 97.8% | [6]; [8] 98% | [6]; at 50.0 µM 97.5%

Cc1ccc(N=Nc2c(C)c(C#N)c(=S)n(C3OC(CO)C(O)C(O)C3O)c2-c2ccccc2)cc1 (stereo not given)
inactive: [1]; [7] -8% | [1]; [8] -2% | [1]; at 50.0 µM 35% | [2]; [7] -5% | [2]; [8] 2% | [2]; at 50.0 µM 50.5% | [3]; [7] -1% | [3]; [8] 12% | [3]; at 50.0 µM 65.2% | [4]; [7] 12% | [4]; [8] 15% | [4]; at 50.0 µM 46% | [5]; [7] -4% | [5]; [8] -10% | [5]; at 50.0 µM 42% | [6]; [7] -17% | [6]; [8] 21% | [6]; at 50.0 µM 68.8%

CC(=O)N(O)c1ccc2c(c1)Cc1cc(F)ccc1-2
active: [1]; [7] 75% | [1]; at 50.0 µM 97% | [2]; at 50.0 µM 94% | [3]; at 50.0 µM 97.1% | [4]; at 50.0 µM 92.5% | [5]; [8] 80% | [5]; at 50.0 µM 97.8% | [6]; at 50.0 µM 96.5%
inactive: [1]; [8] 37% | [2]; [7] 34% | [2]; [8] 29% | [3]; [7] 65% | [3]; [8] 35% | [4]; [7] 45% | [4]; [8] 21% | [5]; [7] -14% | [6]; [7] 49% | [6]; [8] 57%

COc1cc(C2OC(=O)c3ccccc3S2)ccc1O (stereo not given)
active: [1]; [8] 92% | [1]; at 50.0 µM 98.7% | [2]; [8] 98% | [2]; at 50.0 µM 98.6% | [3]; [8] 74% | [3]; at 50.0 µM 71.6% | [4]; [8] 76% | [4]; at 50.0 µM 96% | [5]; [8] 84% | [5]; at 50.0 µM 95.5% | [6]; [8] 98% | [6]; at 50.0 µM 99.5%
inactive: [1]; [7] 8% | [2]; [7] 12% | [3]; [7] -4% | [4]; [7] 7% | [5]; [7] 5% | [6]; [7] 13%

CC1(c2ccc3ccccc3c2)C(C#N)(C#N)C1(C#N)C#N
active: [1]; [7] 87% | [1]; [8] 92% | [1]; at 50.0 µM 91.4% | [2]; [7] 94% | [2]; [8] 94% | [2]; at 50.0 µM 92% | [3]; [7] 97% | [3]; [8] 96% | [3]; at 50.0 µM 88% | [4]; [8] 93% | [4]; at 50.0 µM 83.2% | [5]; [7] 96% | [5]; [8] 93% | [5]; at 50.0 µM 91.2% | [6]; [7] 97% | [6]; [8] 93% | [6]; at 50.0 µM 87.7%
inactive: [4]; [7] 62%

CCN1/C(=C/C=C/C=C\C=C\c2sc3ccc4ccccc4c3[n+]2CC)Sc2ccc3ccccc3c21
active: [2]; [8] 80% | [3]; [8] 75% | [6]; [8] 73%
inactive: [1]; [7] 28% | [1]; [8] 68% | [1]; at 50.0 µM 49.2% | [2]; [7] 21% | [2]; at 50.0 µM 46.8% | [3]; [7] 25% | [3]; at 50.0 µM 47.6% | [4]; [7] 48% | [4]; [8] 65% | [4]; at 50.0 µM 54% | [5]; [7] 34% | [5]; [8] 65% | [5]; at 50.0 µM 30.4% | [6]; [7] 25% | [6]; at 50.0 µM 40.6%

Cc1cc(C(=O)O)c(C)cc1SSc1cc(C)c(C(=O)O)cc1C
active: [1]; [8] 72% | [2]; [8] 74% | [3]; [8] 76% | [4]; [8] 70% | [6]; [8] 81%
inactive: [1]; [7] -12% | [1]; at 50.0 µM 51.4% | [2]; [7] 11% | [2]; at 50.0 µM 9.25% | [3]; [7] 4% | [3]; at 50.0 µM 54.7% | [4]; [7] -5% | [4]; at 50.0 µM 3.7% | [5]; [7] -13% | [5]; [8] 63% | [5]; at 50.0 µM 41.4% | [6]; [7] -3% | [6]; at 50.0 µM 69.2%
